log2 fold change data for 27 targets are collected here from the supplement of paper PMC10849652.

Common to all, as to assay: log2 fold change, soluble protein after heating vs DMSO (PISA); higher = thermal stabilisation; K562 lysate, 10 uM; active = over 0.2 and 3.5 SD of the protein, either way, in both replicates (recomputed)
Compound in test [1]: C1=CC=C(C=C1)[C@H](COC2=CC3=C(C=C2)NC(=O)N3)NC(=O)C4=CC=CN(C4=O)CC5=CC(=C(C=C5)F)F
The method, boiled down: (§1)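 The values are log-two fold changes in thermal stability compared with solvent controls and come from duplicates. They were obtained by TMTpro 16plex LC-MS/MS, with channel sums equalised, on the supernatant after 21,000xg for 90 min. That supernatant came from crude K562 extract at 1 mg/mL protein treated with 10 μM compound for 30 min, heated for 3 min across 48°C-58°C, pooled and brought to 0.5% NP-40 at 4°C.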

Compound in test [2]: CC1=C(SC2=C1C(=N[C@H](C3=NN=C(N32)C)CC(=O)N)C4=CC=C(C=C4)Cl)C
Summed up:
as §1

Compound in test [3]: CC1=C2C(=CC=C1)N=C(N(C2=O)C3=CC=CC=C3C)CN4C=NC5=C(N=CN=C54)N
Summed up: as §1

Compound in test [4]: Cc1sc2c(c1C)C(c1ccc(Cl)cc1)=N[C@@H](CC(=O)OC(C)(C)C)c1nnc(C)n1-2
Summed up: as §1

Compound in test [5]: c1ccc([C@@H]2C[C@H]2NC2CCNCC2)cc1
Summed up:
as §1

The full data set covers some 8,800 targets. This sample favours those with a hit. About 0.5% of all pairs of compound and target were hits. Unmarked numbers belong to inactive results.

Sequence of UniProt Q8TCD6 (Q8TCD6 whole entry, looked up): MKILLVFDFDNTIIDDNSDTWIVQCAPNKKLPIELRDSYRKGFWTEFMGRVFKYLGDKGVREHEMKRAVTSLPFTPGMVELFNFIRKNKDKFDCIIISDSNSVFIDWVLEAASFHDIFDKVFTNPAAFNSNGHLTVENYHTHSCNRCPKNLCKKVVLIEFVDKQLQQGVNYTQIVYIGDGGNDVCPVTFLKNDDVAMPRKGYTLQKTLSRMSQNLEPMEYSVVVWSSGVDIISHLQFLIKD
Sequence of UniProt Q9UBF8 (Q9UBF8 whole entry, looked up): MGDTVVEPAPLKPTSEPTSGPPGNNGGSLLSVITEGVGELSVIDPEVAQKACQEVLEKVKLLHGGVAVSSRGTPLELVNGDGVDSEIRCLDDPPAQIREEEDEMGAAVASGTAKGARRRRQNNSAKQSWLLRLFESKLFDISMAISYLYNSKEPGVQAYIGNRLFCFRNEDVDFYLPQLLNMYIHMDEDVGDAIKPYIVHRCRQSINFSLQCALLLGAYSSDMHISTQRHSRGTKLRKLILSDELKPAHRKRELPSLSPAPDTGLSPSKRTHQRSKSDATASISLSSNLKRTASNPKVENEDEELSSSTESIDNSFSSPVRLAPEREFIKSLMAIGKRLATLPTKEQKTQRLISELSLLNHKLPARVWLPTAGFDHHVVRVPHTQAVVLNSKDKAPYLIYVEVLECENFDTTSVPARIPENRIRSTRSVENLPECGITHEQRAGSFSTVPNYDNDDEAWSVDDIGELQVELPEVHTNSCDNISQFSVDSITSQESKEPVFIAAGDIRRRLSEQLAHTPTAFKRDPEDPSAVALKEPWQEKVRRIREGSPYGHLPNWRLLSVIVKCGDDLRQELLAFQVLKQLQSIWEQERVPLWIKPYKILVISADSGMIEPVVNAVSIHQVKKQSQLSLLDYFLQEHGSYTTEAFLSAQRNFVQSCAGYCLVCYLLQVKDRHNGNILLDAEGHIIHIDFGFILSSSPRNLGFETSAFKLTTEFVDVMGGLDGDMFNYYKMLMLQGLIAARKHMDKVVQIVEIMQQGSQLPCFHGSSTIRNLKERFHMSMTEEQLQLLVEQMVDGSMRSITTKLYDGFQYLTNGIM
Sequence of UniProt P67775 (P67775 whole entry, looked up): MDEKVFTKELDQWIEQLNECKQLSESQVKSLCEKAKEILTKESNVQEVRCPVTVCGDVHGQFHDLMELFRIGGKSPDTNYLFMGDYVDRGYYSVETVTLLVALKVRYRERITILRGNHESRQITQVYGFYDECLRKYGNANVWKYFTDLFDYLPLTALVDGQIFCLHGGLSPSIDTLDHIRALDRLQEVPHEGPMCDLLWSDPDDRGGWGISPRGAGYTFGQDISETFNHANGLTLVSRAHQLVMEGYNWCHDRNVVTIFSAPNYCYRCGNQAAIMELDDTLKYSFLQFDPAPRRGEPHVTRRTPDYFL
Sequence of UniProt Q93096 (Q93096 whole entry, looked up): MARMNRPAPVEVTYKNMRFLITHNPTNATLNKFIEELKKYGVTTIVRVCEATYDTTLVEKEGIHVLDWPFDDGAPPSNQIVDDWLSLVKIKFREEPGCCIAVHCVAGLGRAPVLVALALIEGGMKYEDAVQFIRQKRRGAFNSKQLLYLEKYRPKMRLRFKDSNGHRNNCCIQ
Sequence of UniProt Q8TEQ8 (Q8TEQ8 whole entry, looked up): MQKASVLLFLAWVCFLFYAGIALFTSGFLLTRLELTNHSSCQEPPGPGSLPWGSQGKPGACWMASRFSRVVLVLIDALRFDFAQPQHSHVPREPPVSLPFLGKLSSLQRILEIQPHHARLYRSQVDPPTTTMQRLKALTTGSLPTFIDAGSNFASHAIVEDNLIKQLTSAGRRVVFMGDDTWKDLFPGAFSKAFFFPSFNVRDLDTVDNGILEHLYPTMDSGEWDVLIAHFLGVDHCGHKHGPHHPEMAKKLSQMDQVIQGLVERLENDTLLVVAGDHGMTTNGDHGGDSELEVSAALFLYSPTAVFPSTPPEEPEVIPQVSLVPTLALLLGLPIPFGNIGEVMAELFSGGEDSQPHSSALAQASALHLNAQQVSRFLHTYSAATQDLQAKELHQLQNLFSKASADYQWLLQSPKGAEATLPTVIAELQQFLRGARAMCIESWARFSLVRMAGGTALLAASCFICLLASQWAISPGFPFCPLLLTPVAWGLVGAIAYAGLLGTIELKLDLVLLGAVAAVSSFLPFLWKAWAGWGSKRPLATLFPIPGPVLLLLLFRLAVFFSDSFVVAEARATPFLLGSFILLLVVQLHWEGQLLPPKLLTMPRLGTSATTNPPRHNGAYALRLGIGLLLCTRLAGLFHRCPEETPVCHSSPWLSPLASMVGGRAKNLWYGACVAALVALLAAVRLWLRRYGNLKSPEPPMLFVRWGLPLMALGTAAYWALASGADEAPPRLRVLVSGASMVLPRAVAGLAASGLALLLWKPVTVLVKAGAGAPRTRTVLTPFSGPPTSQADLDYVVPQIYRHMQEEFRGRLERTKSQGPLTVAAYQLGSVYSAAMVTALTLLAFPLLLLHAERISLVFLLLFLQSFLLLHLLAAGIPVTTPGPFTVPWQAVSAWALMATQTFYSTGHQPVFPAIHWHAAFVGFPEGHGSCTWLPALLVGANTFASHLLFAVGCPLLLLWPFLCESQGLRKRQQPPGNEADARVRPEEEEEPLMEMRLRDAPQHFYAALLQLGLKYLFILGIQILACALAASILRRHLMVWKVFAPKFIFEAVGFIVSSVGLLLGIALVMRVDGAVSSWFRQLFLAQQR
Sequence of UniProt P28340 (P28340 whole entry, looked up): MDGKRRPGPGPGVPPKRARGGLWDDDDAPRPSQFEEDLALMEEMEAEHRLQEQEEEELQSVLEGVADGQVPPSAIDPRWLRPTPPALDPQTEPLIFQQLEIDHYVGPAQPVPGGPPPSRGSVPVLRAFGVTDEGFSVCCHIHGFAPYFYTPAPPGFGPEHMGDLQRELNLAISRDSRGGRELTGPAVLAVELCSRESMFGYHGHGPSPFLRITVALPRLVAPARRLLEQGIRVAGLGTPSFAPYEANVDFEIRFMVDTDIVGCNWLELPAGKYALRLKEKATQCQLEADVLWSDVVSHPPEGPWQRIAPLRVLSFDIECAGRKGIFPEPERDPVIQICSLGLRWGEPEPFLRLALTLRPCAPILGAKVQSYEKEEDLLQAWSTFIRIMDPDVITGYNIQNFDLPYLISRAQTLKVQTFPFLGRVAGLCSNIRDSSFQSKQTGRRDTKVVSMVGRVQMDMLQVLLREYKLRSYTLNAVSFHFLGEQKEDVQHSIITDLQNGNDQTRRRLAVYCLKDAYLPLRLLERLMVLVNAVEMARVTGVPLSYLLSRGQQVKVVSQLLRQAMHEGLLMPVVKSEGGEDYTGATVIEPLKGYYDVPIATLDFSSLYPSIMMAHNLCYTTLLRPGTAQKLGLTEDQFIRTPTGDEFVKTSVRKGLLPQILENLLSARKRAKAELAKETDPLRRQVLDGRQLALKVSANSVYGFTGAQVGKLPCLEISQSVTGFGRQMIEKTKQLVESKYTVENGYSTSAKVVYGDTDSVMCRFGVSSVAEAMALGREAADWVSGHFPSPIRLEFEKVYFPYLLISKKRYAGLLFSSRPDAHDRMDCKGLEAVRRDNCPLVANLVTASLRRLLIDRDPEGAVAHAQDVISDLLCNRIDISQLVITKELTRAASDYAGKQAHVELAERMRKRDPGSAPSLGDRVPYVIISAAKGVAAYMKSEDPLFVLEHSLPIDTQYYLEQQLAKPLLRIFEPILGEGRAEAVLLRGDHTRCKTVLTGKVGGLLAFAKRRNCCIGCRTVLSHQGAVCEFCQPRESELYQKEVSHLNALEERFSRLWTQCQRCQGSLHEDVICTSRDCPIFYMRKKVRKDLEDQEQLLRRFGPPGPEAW
Sequence of UniProt Q8N8N7 (Q8N8N7 whole entry, looked up): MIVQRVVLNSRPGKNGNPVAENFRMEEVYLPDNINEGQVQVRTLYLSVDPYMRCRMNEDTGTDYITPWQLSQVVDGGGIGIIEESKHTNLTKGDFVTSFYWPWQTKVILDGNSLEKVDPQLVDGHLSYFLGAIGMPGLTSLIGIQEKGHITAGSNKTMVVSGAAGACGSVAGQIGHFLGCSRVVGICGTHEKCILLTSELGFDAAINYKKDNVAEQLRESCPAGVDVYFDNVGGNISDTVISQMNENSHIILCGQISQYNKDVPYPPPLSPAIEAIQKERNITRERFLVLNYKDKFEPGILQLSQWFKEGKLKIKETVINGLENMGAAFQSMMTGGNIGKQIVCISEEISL
Sequence of UniProt Q8N4L2 (Q8N4L2 whole entry, looked up): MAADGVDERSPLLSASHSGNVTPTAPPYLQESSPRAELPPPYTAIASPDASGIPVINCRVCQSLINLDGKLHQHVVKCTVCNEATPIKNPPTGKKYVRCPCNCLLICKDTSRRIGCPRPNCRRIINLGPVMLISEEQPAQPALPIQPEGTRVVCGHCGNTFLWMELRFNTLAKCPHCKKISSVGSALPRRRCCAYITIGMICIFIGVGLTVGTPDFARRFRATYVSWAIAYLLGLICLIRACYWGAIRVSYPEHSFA
Sequence of UniProt P13861 (P13861 whole entry, looked up): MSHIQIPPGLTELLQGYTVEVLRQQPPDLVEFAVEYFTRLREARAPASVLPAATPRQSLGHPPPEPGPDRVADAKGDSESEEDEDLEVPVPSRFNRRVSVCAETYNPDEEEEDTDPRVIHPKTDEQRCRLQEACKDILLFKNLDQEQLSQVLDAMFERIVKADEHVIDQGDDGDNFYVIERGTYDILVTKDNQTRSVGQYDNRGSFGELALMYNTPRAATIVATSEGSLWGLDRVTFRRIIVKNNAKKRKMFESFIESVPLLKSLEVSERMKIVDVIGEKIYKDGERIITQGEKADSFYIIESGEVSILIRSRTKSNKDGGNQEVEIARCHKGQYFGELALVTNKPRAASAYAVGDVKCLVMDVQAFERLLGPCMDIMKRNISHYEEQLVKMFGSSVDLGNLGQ
Sequence of UniProt Q9Y6I8 (Q9Y6I8 whole entry, looked up): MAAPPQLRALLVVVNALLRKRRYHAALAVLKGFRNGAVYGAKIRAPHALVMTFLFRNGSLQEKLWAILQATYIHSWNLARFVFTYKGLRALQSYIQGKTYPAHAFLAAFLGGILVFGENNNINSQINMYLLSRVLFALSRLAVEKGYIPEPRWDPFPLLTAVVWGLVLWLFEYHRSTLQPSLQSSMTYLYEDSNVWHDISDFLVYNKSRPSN

For PMS1 (UniProt P54277), the log2 fold change is -0.011 in test [1]; -0.056 in test [2]; 0 in test [3]; -0.06 in test [4]; -0.006 in test [5].

Consider PPP2R5C isoform 4 (UniProt Q13362), for which the log2 fold change was -0.057 in test [1]; 0.003 in test [2]; 0.021 in test [3]; -0.103 in test [4]; 0.021 in test [5].

With PXMP4 (UniProt Q9Y6I8), the log2 fold change in test [1] is -0.096; in test [2], -0.022; in test [3], -0.026; in test [4], -0.191; in test [5], 0.041.

As for PRKCA (UniProt P17252), the log2 fold change in test [1] was 0.01; in test [2], -0.012; in test [3], -0.061; in test [4], 0.021; in test [5], 0.089.

Turning to PDCD6IP (UniProt Q8WUM4), the log2 fold change is -0.077 in test [1]; 0.086 in test [2]; 0.037 in test [3]; 0.043 in test [4]; 0.085 in test [5].

With PPIE (UniProt Q9UNP9), the log2 fold change in test [1] was 0.033; in test [2] it was -0.023; in test [3], 0.026; in test [4] it was -0.04; in test [5] it was -0.144.

As for PTP4A1 (UniProt Q93096), the log2 fold change in test [1] was 0.047; in test [2], 0.006; in test [3] it was 0.012; in test [4] it was -0.01; in test [5] it was 0.041.

For PTS (UniProt Q03393), the log2 fold change is -0.024 in test [1]; -0.274 (active) in test [2]; 0.032 in test [3]; -0.093 in test [4]; 0.022 in test [5].

As for PPCDC (UniProt Q96CD2), the log2 fold change in test [1] is -0.02; in test [2], 0.034; in test [3] it was -0.054; in test [4], -0.074; in test [5], -0.191.

On to PIP4P2 (UniProt Q8N4L2), for which the log2 fold change in test [1] was 0.03; in test [2], -0.068; in test [3], -0.012; in test [4] it was 0.012; in test [5], -0.106.

As for PHKA1 (UniProt P46020), the log2 fold change in test [1] is 0.033; in test [2], 0.02; in test [3], 0; in test [4], -0.008; in test [5], 0.001.

Take POLD1 (UniProt P28340): the log2 fold change is 0.026 in test [1]; 0.003 in test [2]; 0.011 in test [3]; 0.03 in test [4]; 0.042 in test [5].

Turning to PPP2CA (UniProt P67775), the log2 fold change was -0.108 in test [1]; 0.037 in test [2]; 0.037 in test [3]; 0.092 in test [4]; -0.092 in test [5].

For POLR3E (UniProt Q9NVU0), the log2 fold change in test [1] was -0.031; in test [2], -0.003; in test [3] it was -0.001; in test [4], -0.002; in test [5], -0.012.

PRKACB isoform 2 (UniProt P22694): the log2 fold change in test [1] was -0.042; in test [2], -0.004; in test [3], -0.018; in test [4] it was -0.009; in test [5], 0.019.

For PPIC (UniProt P45877), the log2 fold change in test [1] is 0.209; in test [2] it was -0.242; in test [3], 0.12; in test [4], 0.005; in test [5], 0.055.

With PRKAR2A (UniProt P13861), the log2 fold change in test [1] was 0.009; in test [2], 0.012; in test [3], 0.038; in test [4] it was -0.011; in test [5], 0.027.

With PI4KB (UniProt Q9UBF8), the log2 fold change in test [1] was 0.022; in test [2], -0.006; in test [3], -0.019; in test [4] it was -0.005; in test [5] it was 0.002.

Regarding PRKAB2 (UniProt O43741), the log2 fold change was 0.1 in test [1]; -0.012 in test [2]; 0.009 in test [3]; -0.047 in test [4]; -0.418 in test [5].

On to PSMB9 (UniProt P28065), for which the log2 fold change in test [1] is 0.074; in test [2], 0.159; in test [3], 0.111; in test [4] it was -0.095; in test [5], -0.013.

On to PIGO (UniProt Q8TEQ8), for which the log2 fold change in test [1] was -0.098; in test [2], -0.058; in test [3], -0.014; in test [4] it was -0.023; in test [5], 0.039.

In the case of PTPN7 isoform 3 (UniProt P35236), the log2 fold change is -0.028 in test [1]; 0.002 in test [2]; -0.031 in test [3]; 0.015 in test [4]; -0.012 in test [5].

PGLS (UniProt O95336): the log2 fold change in test [1] is -0.063; in test [2] it was -0.06; in test [3], 0.094; in test [4] it was -0.04; in test [5] it was 0.095.

Turning to PCBP2 (UniProt H3BRU6), the log2 fold change in test [1] is 0.166; in test [2] it was -0.15; in test [3], -0.208; in test [4], 0.104; in test [5], -0.11.

With PPP2R5C isoform 5 (UniProt Q13362), the log2 fold change in test [1] was -0.068; in test [2], 0.011; in test [3], -0.02; in test [4] it was -0.024; in test [5], 0.071.

Regarding PTGR2 (UniProt Q8N8N7), the log2 fold change in test [1] is 0.009; in test [2], 0.039; in test [3] it was -0.003; in test [4], -0.048; in test [5], -0.004.

Take PHOSPHO2 (UniProt Q8TCD6): the log2 fold change in test [1] is -0.029; in test [2] it was 0.02; in test [3], 0.046; in test [4], -0.053; in test [5] it was 0.061.
